Results reported in PubChem BioAssay (NCATS).
Records with an inconclusive call do not appear. Active and inactive are the calls of the source. Unless noted, calls come from the whole dose curve; as a rule, active = well fitted curve in the direction sought with a large enough effect; inconclusive = small, poorly fitted or top-dose-only effect, or another doubt; inactive = no such curve, though single readings can be large; an effect the other way counts as inactive or inconclusive.

What was measured:
[1] = target: Aldehyde dehydrogenase, mitochondrial (Homo sapiens) (UniProt P05091); experiment: qHTS for Inhibitors of the Aldehyde Dehydrogenase Family (ALDH2) Confirmatory screens (AID 2061303; active = well fitted inhibition curve with a large enough effect; title and protocol of this record describe different tests; note: nearly all actives have a fitted effect of over 45% in size; note: potency is the fitted concentration of half-maximal effect)
[2] = qHTS for Inhibitors of the Aldehyde Dehydrogenase Family (ALDH1A2, ALDH1A3, ALDH2, ALDH3A1) (AID 2061307); note: nearly all actives have a fitted effect of over 50% in size; for Potency: test system not described further here; potency is the fitted concentration of half-maximal effect
[3] = target: Aldehyde dehydrogenase, mitochondrial (Homo sapiens) (UniProt P05091); experiment: qHTS for Inhibitors of the Aldehyde Dehydrogenase Family (ALDH2) Primary screen (AID 2061308); note: nearly all actives have a fitted effect of over 55% in size; note: potency is the fitted concentration of half-maximal effect
[4] = target: Retinal dehydrogenase 2 (Homo sapiens) (UniProt O94788); experiment: qHTS for Inhibitors of the Aldehyde Dehydrogenase Family (ALDH1A2) Confirmation screens (AID 2061314); note: nearly all actives have a fitted effect of over 65% in size; note: potency is the fitted concentration of half-maximal effect
[5] = target: Retinaldehyde dehydrogenase 3 (Homo sapiens) (UniProt P47895); experiment: qHTS for Inhibitors of the Aldehyde Dehydrogenase Family (ALDH1A3) Primary screen (AID 2061315)
[6] = target: Aldehyde dehydrogenase 1A1 (Homo sapiens) (UniProt P00352); experiment: qHTS for Inhibitors of the Aldehyde Dehydrogenase Family (ALDH1A1) Confirmatory screens (AID 2061316); note: nearly all actives have a fitted effect of over 65% in size
[7] = target: Retinaldehyde dehydrogenase 3 (Homo sapiens) (UniProt P47895); experiment: qHTS for Inhibitors of the Aldehyde Dehydrogenase Family (ALDH1A3) Validation screen (AID 2061312); note: nearly all actives have a fitted effect of over 45% in size

Measured: Potency

COc1cccc(OC)c1C1=Nn2c(nnc2-c2ccccc2C)SC1
inactive: [1] | [2] | [3] | [4] | [5]

CC(C)c1ccccc1-c1nc2c(c(NCc3ccc(-c4cccnc4)cc3)n1)CCNC2
inactive: [1] | [2] | [3] | [4] | [5] | [6]

CN1CCN(C2CCN(Cc3ccc(O)c4ncccc34)CC2)CC1
inactive: [1] | [2] | [3] | [4]

CC(C)(C)OC(=O)N1CCN(c2ccc(NCc3ccnc(-c4ccc(C#N)cc4)n3)cc2)CC1
active: [1] 504 nM | [2] 357 nM | [3] 282 nM
inactive: [4] | [5]

CN1CCN(C2=Nc3ccccc3Nc3ccc(O)cc32)CC1
inactive: [1] | [2] | [3] | [7] | [4] | [6]

CN(Cc1ncc[nH]1)c1ncnc2ccc(-c3ccc4c(c3)OCO4)cc12
inactive: [1] | [2] | [3] | [4] | [5] | [6]

COc1ccc(-c2nc3ccccc3c(=O)n2Cc2ccc(CNC(=O)CO)cc2)cc1COc1ccc(NC(C)=O)cc1
inactive: [1] | [3]
active: [2] 8960 nM | [4] 15900 nM

CCCCN(C)C(=O)Cn1nc(-c2ccncc2)ccc1=O
inactive: [1] | [2] | [3] | [4] | [5]

Cc1ccc(OCCn2c(CCNC(=O)CCc3ccc(N)cc3)nc3ccccc32)cc1
inactive: [1] | [2] | [3] | [4] | [5]

O=C(Nc1ncc(Cc2ccc(C(F)(F)F)cc2)s1)c1ncc(-c2ccccc2)[nH]1
inactive: [1] | [2] | [3] | [4] | [5]
